In all, about 390,000 compounds went through this assay and about 610 (0.16%) were called active. A call without a number means that no potency is given here. Roughly 4% stayed inconclusive and do not appear here. Only a selection was taken, and actives are over-represented in it overall. A number with no mark means an inactive call. Calls follow the shape of the dose curve; as a rule, active = well fitted inhibition curve with a large enough effect; inconclusive = small, poorly fitted or top-dose-only effect, or effect the other way, or another doubt; inactive = no such curve, though single readings can be large or run the other way.
test: Nrf2 qHTS screen for inhibitors: counterscreen for cytotoxicity; conditions: A549 ARE-Fluc cells, CellTiter-Fluor viability, 18-24 h; series mostly up to 46 µM
Procedure, shortened: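 A549 ARE_Fluc cells in 5% FBS OPTI-MEM were exposed to compounds in concentration-response for 18-24 h at 37 deg C. Viability was read by CellTiter-Fluor fluorescence (Ex 405/Em 525) after 30 min, before the luciferase read.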
Potency is read from the fitted curve at half-maximal effect.

Row | SMILES | Potency | activity change, negative = cytotoxicity
1 | COc1ccc(C2CC(O)(c3ccccc3)Oc3cc(C)cc(C)c32)cc1 (configuration not stated) | inactive | 
2 | O=C1NS(=O)(=O)c2ccccc21 | inactive | 
3 | Cc1ccc(NC(=S)N2CCN(c3ncccn3)CC2)cc1C | inactive | 
4 | N#Cc1nc(NCc2ccc(Cl)c(Cl)c2)c2ncn(CCCO)c2n1 | inactive | 
5 | CN(C)c1ccc(Nc2c3c4c(cccc4n(C)c2=O)C(=O)c2ccccc2-3)cc1 | 14.6 µM (active) | 
6 | O=C1CN(Cc2ccccc2)S(=O)(=O)c2ccccc21 | inactive | 
7 | COc1ccccc1C(=O)OCc1cc(=O)n2nc(-c3cccs3)sc2n1 | inactive | 
8 | Cc1cc(NS(=O)(=O)c2ccc3oc(=O)c4ncn(C)c4c3c2)ccc1Br | inactive | 
9 | O=[S+]([O-])(c1ccc2c(c1)OCCO2)N1CCN([S+](=O)([O-])c2c(Cl)cc(Cl)cc2Br)CC1 | inactive | 
10 | Cc1cc(C)c(NC(=O)Cn2c(SCC(=O)NCc3ccccc3)nc3ccccc32)c(C)c1 | inactive | 
11 | O=C(Nc1ncc([N+](=O)[O-])s1)C1COc2ccccc2O1 (configuration not stated) | 20.6 µM (active) | 
12 | Cc1ccc(-c2nc(SCc3ccc(Br)cc3)n3[nH]c(=O)cc3n2)cc1 | inactive | 
13 | Cc1ccc(S(=O)(=O)NC(N)=NCCC[C@@H](NC(=O)CNC(=O)c2ccccc2)C(=O)Nc2cc(C(F)(F)F)ccc2Cl)cc1 | inactive | 
14 | O=C(c1ccco1)N(Cc1cccs1)c1ccc(O)cc1 | inactive | 
15 | COc1cccc2c1C(=O)c1c(O)c3c(c(O)c1C2=O)CC(O)(C(C)=NNC(=O)c1ccc(Cl)c(Cl)c1)CC3OC1CC(N)C(O)C(C)O1 (configuration not stated) | 11.6 µM (active) | 
16 | COc1ccc(C2Nc3ccccc3C(=O)N2Cc2ccco2)cc1COc1cccc(NC(C)=O)c1 (configuration not stated) | inactive | 
17 | Cc1ccccc1OCCSc1nc2ccc(NC(=O)c3ccco3)cc2s1 | inactive | 
18 | C/C(Cc1ccccc1)=N\NC(=O)CNC(=O)c1ccccc1Cl | inactive | 
19 | Cc1c(C)n(Cc2ccc(Cl)cc2)c2ccc(C(=O)NCCc3ccc(S(N)(=O)=O)cc3)cc12 | inactive | 
20 | COc1cccc(OC2=NS(=O)(=O)c3ccccc32)c1 | inactive | 
21 | CC(=O)Nc1cc(C(=O)NCc2ccc(F)cc2)ccc1Sc1ccc(F)cc1 | inactive | 
22 | CCc1ccccc1NC(=O)N1CCN(C(=O)c2nsc3ccccc23)CC1 | inactive | 
23 | Cc1ccc(C(=O)NC2CCN(C#N)CC2)cc1 | inactive | 

Row | SMILES | Potency | activity change, negative = cytotoxicity
24 | Cc1ccc(OCCSc2nc(-c3cccs3)nc3cc(=O)[nH]n23)cc1Cl | inactive | 
25 | OC[C@@H]1O[C@H](n2cnc3c(SCc4ccccc4)ncnc32)[C@H](O)[C@H]1O | inactive | 
26 | CC(=O)OCC(NC(=O)C(Cc1ccccc1)NC(=O)OC(C)(C)C)C1OC(n2ccc(=O)[nH]c2=O)C(OC(C)=O)C1OC(C)=O (configuration not stated) | inactive | 
27 | Cc1ccc(CNS(=O)(=O)c2ccc(C(=O)N(C)C)s2)cc1 | inactive | 
28 | Cc1oc2c(c1C(=O)N1CCOCC1)C(=O)c1ccccc1C2=O | 16.4 µM (active) | 
29 | O=C(NC(c1ccco1)c1cc(Cl)c2cccnc2c1O)c1ccccc1 (configuration not stated) | inactive | 
30 | CCOC(=O)c1c(C)[nH]c2c1-c1ccccc1C(=O)C2=O | 23.1 µM (active) | 
31 | CCOc1ccc(NC(=O)C(CC(C)C)N2Cc3ccccc3C2=O)cc1 (configuration not stated) | inactive | 
32 | CCOc1ccc(Br)cc1S(=O)(=O)Nc1cccc(S(=O)(=O)N(CC)CC)c1 | inactive | 
33 | CCOc1ccc(CC(=O)NCCc2csc3nc(-c4ccccc4F)nn23)cc1 | inactive | 
34 | COc1cc(/C=N/NC(=O)Nc2ccccc2)ccc1OCCOc1ccccc1C | 5.8 µM (active) | 
35 | O=C(CNC(=O)c1ccc(Cl)c(C(F)(F)F)c1)OC(C(=O)Nc1cc(C(F)(F)F)ccc1Cl)c1ccccc1 (configuration not stated) | inactive | 
36 | CC(Nc1ncnc2ccc(-c3ccc4c(c3)OCO4)cc12)c1ccco1 (configuration not stated) | inactive | 
37 | Oc1ccc(Cl)cc1C1C=C(c2ccc3c(c2)OCO3)NC(c2ccc(F)c(Br)c2)N1 (configuration not stated) | inactive | 
38 | O=C(Nc1cccc2cccnc12)C(F)(F)F | inactive | 
39 | Cc1onc(-c2ccc(F)cc2F)c1C(=O)Nc1cccc(C(F)(F)F)c1 | inactive | 
40 | COc1ccc(C2/C=C\CN(C(=O)c3ccc(C)cc3)C(Cc3ccccc3)C(=O)N2Cc2ccc(F)cc2)cc1 (configuration not stated) | inactive | 
41 | COc1ccc(-c2nc(=N)sn2-c2ccccc2)cc1 | inactive | 
42 | CCOC(=O)CNC(=O)c1cc2c(=O)n3cccc(C)c3nc2s1 | inactive | 
43 | COc1cc(NS(=O)(=O)c2ccc3c(c2)OCC(C(=O)N2CCCC2)O3)cc(OC)c1 (configuration not stated) | inactive | 
44 | COc1cccc(C(=O)NC2CCN(C#N)CC2)c1 | inactive | 
45 | COc1ccc(CN(Cc2ccccc2)C(=O)c2ccc(O)cc2)cc1COc1ccc(NC(C)=O)cc1 | inactive | 
46 | COc1ccc(C(=O)NC(=S)N2CCNC(=O)C2CC(=O)OC(C)C)cc1 (configuration not stated) | inactive | 

Row | SMILES | Potency | activity change, negative = cytotoxicity
47 | Cc1c(C=O)n(C)n(-c2ccccc2)c1=O | inactive | 
48 | Cc1cc2nc(NC(=O)c3ccc(S(=O)(=O)N4CCOCC4)cc3)sc2cc1C | inactive | 
49 | COc1ccc2c(c1OC)C(=O)OC2Nc1nc(-c2ccccc2)cs1 (configuration not stated) | 20.6 µM (active) | 
50 | CCOc1ccc(-c2n[nH]c3c2C(c2ccccc2OC)N(c2ccc(Br)cc2)C3=O)cc1 (configuration not stated) | inactive | 
51 | CC(C)c1ccc(/C=C/C(=O)NCCCN2CCOCC2)cc1 | inactive | 
52 | CCN1/C(=C\c2ccc3ccccc3[n+]2CC)Sc2cc(C)ccc21 | 23.1 µM (active) | 
53 | O=C(COc1ccccc1)Nc1ccc(N2CCN(C(=O)c3cccs3)CC2)cc1 | inactive | 
54 | Cc1cc(C)n2ncc(C(=O)Nc3cccc(C#N)c3)c2n1 |  | -5.38% [at 9.26 µM]
55 | O=C(CSc1nnc(-c2ccccc2F)o1)Nc1cccc(C(F)(F)F)c1 | inactive | 
56 | COc1ccc(C2=Nn3c(nnc3-c3ccccc3O)SC2)cc1 | inactive | 
57 | Cc1ccc(OCCn2c(CNc3ccccc3C)nc3ccccc32)cc1 | inactive | 
58 | O=C(c1ccc2c(=O)n(Cc3ccco3)c(=S)[nH]c2c1)N1CCCC1 | inactive | 
59 | Cc1noc(C)c1-c1ccc2ncnc(NCc3ccc4[nH]ccc4c3)c2c1 | inactive | 
60 | Cc1ccc(S(=O)(=O)Nc2ccccc2CNc2c(C)n(C)n(-c3ccccc3)c2=O)cc1 | inactive | 
61 | COc1cc(OC)c2ccc(=O)oc2c1C(CCN1CCN(c2ccccc2)CC1)c1ccc2c(c1)OCO2 (configuration not stated) | 23.1 µM (active) | 
62 | COc1ccc(-c2ccc(OC)c(C3C4C=CCC(C)C4C(=O)N3Cc3ccccc3)c2)cc1C (configuration not stated) | inactive | 
63 | COc1ccc(-c2nc(S(=O)(=O)c3ccccc3)c(N3CCCCC3)o2)cc1 | inactive | 
64 | CNC(=O)c1ccsc1NC(=O)c1ccc(S(=O)(=O)N2CCc3ccccc32)cc1 | inactive | 
65 | Cc1ccc(NC(=O)C(Cc2ccccc2)NS(=O)(=O)c2ccc3c(c2)oc(=O)n3C)cc1C (configuration not stated) | inactive | 
66 | C=C1CCN(C(CC(C)C)C(=O)N2CCOCC2)S(=O)(=O)c2ccccc21 (configuration not stated) | inactive | 
67 | Cc1ccc(S(=O)(=O)NC(C(=O)N2CCOCCOCCOCCOCC2)c2ccccc2)cc1 (configuration not stated) | inactive | 
68 | O=C(NC(Nc1nc2ccc([N+](=O)[O-])cc2s1)(C(F)(F)F)C(F)(F)F)c1ccccc1 | 10.3 µM (active) | 
69 | CCCS(=O)(=O)Nc1cccc(-c2cn3ccsc3n2)c1 | inactive | 

Row | SMILES | Potency | activity change, negative = cytotoxicity
70 | COc1cc(F)c(S(=O)(=O)N2CCCN(S(=O)(=O)c3ccc(N)cc3)CC2)c(F)c1 | inactive | 
71 | O=S(=O)(Nc1cccc2cccnc12)c1cccc2cccnc12 | inactive | 
72 | O=C(NCC1CC1)C1(C(F)(F)F)C/C(=C\CCO)CCCO1 (configuration not stated) | inactive | 
73 | CCOC(=O)c1c(SCC(=O)Nc2cccc(C)c2C)nc(=O)[nH]c1C | inactive | 
74 | Cc1ccc(C(=O)Nc2nc(-c3ccccc3)ns2)cc1 | inactive | 
75 | O=C1C(F)N([S+](=O)([O-])c2ccc3c(c2)OCCO3)CCN1[S+](=O)([O-])c1c(F)cccc1F (configuration not stated) | inactive | 
76 | CCOc1ccc(CNCc2c(C(=O)O)c(C)n(Cc3cccc(OC)c3)c2C)cc1OC | inactive | 
77 | O=S(=O)(c1ccc2c(c1)OCCO2)N1CCN(S(=O)(=O)c2cc(F)ccc2F)CC1 | inactive | 
78 | CCOc1cc(C2C(C(=O)Nc3ccc(OC)cc3)=C(C)Nc3nc(SC)nn32)ccc1O (configuration not stated) | inactive | 
79 | CC(/C=C/c1ccco1)=N/NC(=O)C1COc2ccccc2O1 (configuration not stated) | inactive | 
80 | O=C(O)C1CC=CC2CCN(C3CCCCC3)C(=O)C21 (configuration not stated) | inactive | 
81 | COC(=O)c1ccc(OC)c(Cn2c(=O)n(Cc3ccccc3)c(=O)c3c2c2cc(OC)ccc2n3C)c1 | inactive | 
82 | O=S1(=O)N=C(Oc2cccc(Br)c2)c2ccccc21 | inactive | 
83 | CCN(CC)C(=O)CSc1nc2ccsc2c(=O)n1Cc1ccccc1Cl | inactive | 
84 | CC1CC(=NNC(=O)C2COc3ccccc3O2)CC(C)(C)C1 (configuration not stated) | inactive | 
85 | O=C(/C=C/c1ccc([N+](=O)[O-])o1)NNC(=O)c1ccc(F)cc1 | 14.6 µM (active) | 
86 | C=CCCN(C(Cc1ccccc1)C(=O)OC)S(=O)(=O)c1cc(Br)ccc1Br (configuration not stated) | inactive | 
87 | CC(=O)c1ccc(NC(=O)CSc2c(C(C)C)cnc3c2c(=O)n(C)c(=O)n3C)cc1 | inactive | 
88 | CCCCCCC1(C)NC(c2ccc3c(c2)OCO3)=CC(c2ccccc2O)N1 (configuration not stated) | inactive | 
89 | COc1ccc(Cn2c(=O)[nH]c3cc(C(=O)N4CCN(C(=O)c5ccco5)CC4)ccc3c2=O)cc1 | inactive | 
90 | CN(C)Cc1cn(-c2ccccc2)nc1-c1ccccc1 | inactive | 
91 | CCN1C(=O)c2ccccc2Sc2ccc(NC(=O)Cc3ccc(OC)cc3)cc21 | inactive | 
92 | COc1cc(Cl)c(C)cc1NC(=O)CCc1nc2cccnc2n1Cc1cccs1 | inactive | 

Row | SMILES | Potency | activity change, negative = cytotoxicity
93 | Cc1cc2c(s1)c1cnn(Cc3cc(F)c(Cl)cc3Cl)c(=O)c1n2C | inactive | 
94 | N#Cc1ccc(OC2=NS(=O)(=O)c3ccccc32)cc1 | inactive | 
95 | O=C(NCc1ccccn1)[C@]1(C(F)(F)F)C[C@H](CCc2ccccc2)CCCO1 | inactive | 
96 | CCc1cccc(NC(=O)c2cnc(N3CCOCC3)c3ccccc23)c1 | inactive | 
97 | COC(=O)C(CC(C)C)NS(=O)(=O)c1cc(Br)ccc1Br (configuration not stated) | inactive | 
98 | O=C1C2C(c3ccccc3)CC=CC2C(c2ccoc2)N1Cc1ccccc1 (configuration not stated) | inactive | 
99 | CN=C1C=C/C(=N/N=c2\ccn(O)cc2C)C=C1C | 16.4 µM (active) | 
100 | CC(=NNC(=S)N1CCCCCC1)c1ccccn1 | 20.6 µM (active) | 
101 | Cc1cc(C)cc(NC(=O)CCS(=O)(=O)c2cc3c4c(c2)CCN4C(=O)CC3)c1 | inactive | 
102 | Cc1cccc(NC(=O)c2ccc3nc(C(C)C)oc3c2)c1C | inactive | 
103 | COc1ccccc1CNc1ccc(-c2nc(-c3ccccc3C)no2)cc1[N+](=O)[O-] | inactive | 
104 | O=C1c2ccccc2C(=O)N1c1ccc(S(=O)(=O)N2CCOCC2)c2ccccc12 | inactive | 
105 | Oc1ccc(Cl)cc1C1C=C(c2ccc3c(c2)OCO3)NC(c2c(F)cccc2Cl)N1 (configuration not stated) | inactive | 
106 | Cc1cc(C)n2ncc(C(=O)N3CCCC3)c2n1 | inactive | 
107 | COc1ccc(NC(=O)CSc2nc3ccccc3n2CC(=O)N2CCCCC2C)cc1 (configuration not stated) | inactive | 
108 | CC(=O)Nc1ccc(C(=O)Nc2cccc(S(=O)(=O)NC3=NCCC3)c2)cc1 | inactive | 
109 | Cc1cc(Nc2cccc(C(F)(F)F)c2)nc2ccc(NC(=O)c3ccc(=O)[nH]c3)cc12 | inactive | 
110 | CCOC(=O)CC1C(=O)NCCN1c1nc2c(C)cccn2c(=O)c1/C=C1\SC(=S)N(C(C)CC)C1=O (configuration not stated) | 20.6 µM (active) | 
111 | Cc1ccc(-c2nc(CS(=O)(=O)CC(=O)NCc3ccccc3Cl)c(C)o2)cc1 | inactive | 
112 | Cc1ccc(CNC(=O)C2(C(F)(F)F)C/C(=C\CCO)CCCO2)o1 (configuration not stated) | inactive | 

Reference: PubChem BioAssay AID504648 (National Center for Advancing Translational Sciences (NCATS), 2011)
